Screens (PubChem BioAssay)
The list is not random: actives were taken first. Their share in the collection is about 7.5%.
ELG1 genotox: qHTS screen for small molecules that induce genotoxicity in human embryonic kidney (HEK293T) cells expressing luciferase-tagged ELG1. Potency, µM (top dose mostly 46 µM), for the others: at the highest dose activity change, positive = activation, actives largely listed as activators. HEK293T ELG1-luciferase reporter, luminescence, 16 h. 330,000 tested, 1.3% active. AID 504466, 2011; note: % of control where 0% means no effect; nearly all actives have a fitted effect of over 60% in size
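Genotoxicity was scored as increased ELG1-luciferase reporter signal, measured by ONE-Glo luminescence (30 min, room temperature). Compound or vehicle exposure of the HEK293T reporter cells lasted 16 hr at 37°C.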
NPC1 prom act: qHTS Assay for NPC1 Promoter Activators | Huh7 NPC1 promoter luciferase reporter, 24 h | Potency, µM (doses to about 9.22 µM), for inactives: at the highest dose activation, most hits filed as activators | 320,000 tested, 2.4% active | AID 485313, 2010; note: % of control where 0% means no effect; nearly all actives have a fitted effect of over 60% in size
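NPC1 promoter–luciferase Huh7 cells; 24 h compound; luminescence.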
FLuc counter: qHTS profiling assay for firefly luciferase inhibitor/activator using purifed enzyme and Km concentrations of substrates (counterscreen for miR-21 project) | Potency, µM (titrated, usually from 57.5 µM), for the others: top-dose activity change, negative = inhibition, hits mostly inhibitors | 360,000 tested, 6.9% active | purified FLuc, Km substrates, luminescence inhibition | Luciferin 4-monooxygenase (Photinus pyralis), P08659;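 note: plate controls were vehicle for no effect and reference inhibitor for full effect; nearly all actives have a fitted effect of over 55% in size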
Target sequence (P08659 whole entry, looked up): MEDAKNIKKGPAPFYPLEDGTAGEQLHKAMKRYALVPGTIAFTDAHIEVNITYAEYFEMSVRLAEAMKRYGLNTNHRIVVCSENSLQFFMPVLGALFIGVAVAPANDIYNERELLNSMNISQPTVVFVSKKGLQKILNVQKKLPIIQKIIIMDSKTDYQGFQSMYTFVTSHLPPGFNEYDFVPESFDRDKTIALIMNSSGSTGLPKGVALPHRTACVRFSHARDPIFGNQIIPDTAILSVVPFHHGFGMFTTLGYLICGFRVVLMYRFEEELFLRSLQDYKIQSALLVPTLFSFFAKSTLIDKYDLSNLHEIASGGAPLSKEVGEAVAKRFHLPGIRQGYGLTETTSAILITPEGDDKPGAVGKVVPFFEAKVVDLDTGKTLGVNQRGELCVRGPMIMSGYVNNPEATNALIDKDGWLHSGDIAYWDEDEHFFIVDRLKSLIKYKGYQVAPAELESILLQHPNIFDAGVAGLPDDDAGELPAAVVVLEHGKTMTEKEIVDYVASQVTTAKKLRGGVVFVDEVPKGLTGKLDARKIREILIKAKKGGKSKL
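Purified P. pyralis luciferase, 10 nM final, with Km-level 10 uM D-luciferin and 10 uM ATP in 50 mM Tris acetate pH 7.5, 10 mM Mg acetate, 0.01% Tween-20, 0.05% BSA; 6-point qHTS titration about 60 µM downward; luminescence read.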
SMN2 splice up: qHTS Assay for Enhancers of SMN2 Splice Variant Expression; HEK293 SMN2-luciferase splicing reporter, luminescence, 30-36 h; Potency, µM (highest dose often 46.1 µM), for the others: at the top dose activity change, positive = activation, usual class: activators; 210,000 tested, 2.8% active; note: % of control where 0% means no effect; nearly all actives have a fitted effect of over 55% in size
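HEK293 cells carry an SMN2 […]–luciferase reporter in which exon 7 inclusion puts luciferase in frame. Cells were plated 10-12 h before compound addition, then incubated 30-36 h at 37C. ONE-Glo luminescence was read; sodium butyrate at 4.5 mM final served as control.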
Luc counter: Counterscreen for Luciferase (Kinase-Glo TM) Inhibition | 200,000 tested, 0.28% active | Luciferin 4-monooxygenase (Photuris pensylvanica), Q27757 | AID 1379, 2008 | Kinase-Glo luciferase, ATP luminescence, 8 min | Potency, µM (titrated, usually from 38.3 µM), for the others: top-dose activity change, negative = inhibition, usual class: inhibitors; note: % is set by controls: 0 for no effect and ±100 for the full control effect; nearly all actives have a fitted effect of over 60% in size
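Luminescence was the read-out, taken after 8-minute incubation at ambient temperature. Luciferase turned over luciferin with 10 uM ATP in imidazole pH 7.2 buffer containing KCl, MgCl2, Tween 20 and BSA.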
Rab9 promoter act: qHTS Assay for Rab9 Promoter Activators. Huh7 Rab9 promoter-luciferase reporter, luminescence, 24 h. Potency, µM (highest dose often 9.22 µM), for inactives: at the top dose activation, negative = inhibition, hits mostly activators. 320,000 tested, 2.8% active. AID 485297, 2010; note: % of control where 0% means no effect; nearly all actives have a fitted effect of over 60% in size
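Measured in stably transfected Huh7 cells bearing a Rab9 promoter–luciferase construct: 24 h compound treatment at 37 °C, followed by luminescence detection.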
The depositor's hits bear a star; ? = inconclusive; nt = no result shown; [ ] = remark or other dose. Calls come from the whole dose curve; as a rule, active = well fitted curve in the direction sought with a large enough effect; inconclusive = small, poorly fitted or top-dose-only effect, or another doubt; inactive = no such curve, though single readings can be large; an effect the other way counts as inactive or inconclusive. Potency is the fitted concentration of half-maximal effect.

SMILES	ELG1 genotox	NPC1 prom act	FLuc counter	SMN2 splice up	Luc counter	Rab9 promoter act
O=C(OCc1nnc(-c2ccccc2)o1)c1cccnc1Cl	10%	-3%	?	5%	0%	11%
O=C(OCC(=O)N1CCN(C(=O)c2ccco2)CC1)c1cc(-c2ccc(Cl)c(Cl)c2Cl)nc2ccccc12	-5%	1%	-12%	-9%	2%	4%
O=C(Nc1ccc(OCC(=O)N2CCC(Cc3ccccc3)CC2)cc1)c1ccco1	-1%	2%	27µM*	-12%	1%	-6%
Cn1c(SCc2ccccc2C#N)nc2ccccc2c1=O	-5%	-2%	?	nt	nt	-3%
S=c1nc(Cc2ccccc2)[nH]c2ccccc12	8%	0%	-1%	nt	nt	-2%
COC(=O)c1ccnc(SCC(=O)c2ccccc2)c1	15µM*	3.2µM*	3.8µM*	?	-5%	2.8µM*
N#CC(Cc1ccccc1OC(F)F)c1nc2ccccc2[nH]1 (stereo not given)	1%	-3%	1%	3%	-2%	-2%
N#C/C(=C/c1ccc(O)cc1)c1nc(-c2ccc(-c3ccccc3)cc2)cs1	nt	nt	-17%	-3%	nt	nt
Oc1cc(O)cc(/C=C/c2ccc(O)c(O)c2)c1	5.2µM*	?	9.5µM*	32µM*	?	-34%[46.1 µM]
CN(Cc1ccccc1)c1nc2c(S(=O)(=O)c3ccccc3)nnn2c2ccsc12	nt	nt	7%	nt	nt	nt
O=C1c2ccccc2-c2nc3ccccc3nc21	4.5µM*	2.8µM*	15µM*	13µM*	-15%	2.2µM*
CC1=CC(=C2N=C(c3ccccc3)OC2=O)C=C(C)O1	7%	?	?	12%	-3%	?
CCOc1ccc(C(=O)OCc2cc(=O)n3cc(C)sc3n2)cc1	nt	nt	-1%	nt	nt	nt
CC(=O)Nc1ccc2nc(NC(=O)c3cccnc3)sc2c1	11%	?	12µM*	nt	-15%	?
COc1ccc(Cl)cc1NC(=O)Cn1cc(C(=O)c2ccncc2)c(=O)c2cc(C)ccc21	nt	nt	-4%	nt	nt	nt
O=C(O)CCC(=O)NNC(=O)c1cccc(Cl)c1	2%	0%	6%	8%	2%	-4%
COc1ccc(-c2cc(CCCC(=O)NCc3ccccn3)no2)cc1	10%	13%	8.5µM*	-34%	1%	12%
COc1ccc(-c2nc(CC(=O)O)cs2)cc1OC	8%	0%	1%	7%	-2%	-7%
Clc1ccccc1-c1nc(-c2ccc(Br)o2)no1	4.1µM*	1.3µM*	1.2µM*	nt	nt	0.71µM*
CCC(=O)Nc1ccc2c(c1)ncn2-c1ccc(OC)cc1	18µM*	12%	27µM*	13µM*	-2%	19%
O=C1C2C3c4ccccc4C(c4ccccc43)C2C(=O)N1Cc1ccccn1 (stereo not given)	-7%	-3%	3%	-15%	12%	-16%
O=C(N/N=C\c1ccccc1)c1ccccc1-n1cccc1	0%	-2%	2%	-4%	8%	-3%
Cc1csc2ncc(C(=O)Nc3ccccc3F)c(=O)n12	12µM*	?	?	13µM*	-4%	?
CCc1ccccc1OCC(=O)NC1CCCC1	4%	-1%	-2%	27%	-2%	-3%
CCOC(=O)c1nc(Nc2ccc(C(=O)OCC(C)C)cc2)c2ccccc2n1	nt	nt	-3%	-11%	nt	nt
SMILES	ELG1 genotox	NPC1 prom act	FLuc counter	SMN2 splice up	Luc counter	Rab9 promoter act
Cc1ccnc(NS(=O)(=O)c2ccc(NS(=O)(=O)c3ccc(Br)cc3)cc2)n1	0%	-1%	-2%	nt	nt	-4%
CCC(C(=O)NCCc1ccc(OC)cc1OC)n1nc(C)n2c(cc3occc32)c1=O (stereo not given)	0%	2%	3%	nt	nt	0%
Cc1cc(C(=O)N/N=C2\CC(=O)c3ccccc32)c(C)n1-c1ccccc1	?	?	2.7µM*	10µM*	-24%	3.5µM*
Cc1cccc(CNC(=O)c2ccc(NC(=O)C3=CSCCO3)cc2)c1	0%[9.26 µM]	-2%	?	nt	nt	0%
O=C(CCCCn1c(=O)c2ccccc2n(CC(=O)Nc2ccc(F)cc2F)c1=O)NCCc1ccccc1	nt	nt	-2%	8%	nt	nt
O=C(c1ccncc1)N1CCC2(CC1)CCN(C(c1ccccc1)c1ccccc1)CC2	nt	nt	nt	-13%	-1%	nt
COc1cccc(/C=N/NC(=O)c2nc(-c3ccccc3)cc(-c3ccccc3)n2)c1	-9%	-2%	2.4µM*	-18%	-6%	3%
O=C(Nc1ccc(F)cc1)NC1CCCCCCC1	?	3.5µM*	9.5µM*	nt	nt	?
N#Cc1ccccc1OCC(=O)N1CCN(c2ccccc2)CC1	nt	nt	6%	-7%	nt	nt
O=C(NC1CC2CCCC(C1)N2C(=O)NC1CCCCC1)c1ccc(F)cc1 (stereo not given)	1%	3%	6%	nt	nt	-3%
CC1CCCN(c2ncnc3c2nnn3C)C1 (stereo not given)	nt	nt	4%	nt	nt	nt
CN(C)c1cccc(C(=O)Nc2ccc(-c3nc4ccccc4s3)cc2)c1	nt	nt	5.4µM*	nt	nt	nt
CCOC(=O)c1c(C)[nH]c(C(=O)COC(=O)CNC(=O)C2CCCCC2)c1C	4%	-1%	3µM*	?	2%	7%
COc1cccc(OCc2cc(C(=O)N3CCN(C4CCCC4)CC3)no2)c1	1%	1%	-5%	nt	nt	-5%
O=C(c1cc2cc(F)ccc2[nH]1)N1CCc2ccccc21	?	4µM*	?	nt	nt	3.5µM*
Nn1c(Cc2ccccc2)nc2sc3c(c2c1=O)CCC3	-7%	-3%	0%	nt	nt	1%
CCc1cc(C(=O)NNC(=S)Nc2cccc(C)c2)cs1	13%	3.5µM*	3.4µM*	14µM*	3%	3.2µM*
Cc1ccccc1C(=O)Nc1ccccc1-c1nc(-c2ccccc2)no1	nt	nt	-6%	nt	nt	nt
Cn1c(SCc2ccccc2F)nnc1-c1cnccn1	?	?	?	nt	nt	3.2µM*
CCN1CCN(Cc2ccc(NC(=O)c3cc(NC(=O)c4cc(C)on4)cc(OC)c3)cc2C(F)(F)F)CC1	?	-5%	?	nt	nt	-1%
O=C(Nc1ccccn1)c1ccc(Cl)c(S(=O)(=O)N2CCCCCC2)c1	-1%	19%	21µM*	nt	nt	?
